Source: PubChem BioAssay AID2417 (National Center for Advancing Translational Sciences (NCATS), 2010)
Screen size: about 140,000 compounds; about 4,300 (3.1%) were called active. Inconclusive results (about 21%) are left out.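 The calls were made as follows: active = readout at or below -70, meaning at least 70% loss of cells showing the perinucleolar compartment, a nuclear body marking cancer cells; inconclusive = readout between -30 and a set limit; inactive = the rest.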 Only a selection was taken, and actives are over-represented in it overall.

Assay: High Content Assay for Compounds that inhibit the Assembly of the Perinucleolar Compartment;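 also: plate controls were DMSO wells for no effect and camptothecin positive control wells for full effect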
Details: PC3M PTB-GFP, PNC prevalence imaging, 16 h; at 10 µM; hits give low values
Summary of the method: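 Compounds are pinned in duplicate onto adhered PC3M cells stably expressing GFP-tagged PTB and incubated 16 h at 37 C. Cells are then fixed, nuclei stained with Hoechst, and PNC-positive cells counted.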

Compound	activity change (PNC), negative = inhibition
COc1ccc(C(=O)Nc2ccc(CN3CCOCC3)cc2)cc1	-12.7% (inactive)
CSc1ccc(S(=O)(=O)NC2CCCCC2)cc1	-23.3% (inactive)
Cc1cc(=O)oc2cc(OCC3CC(c4ccccc4Cl)=NO3)ccc12 (configuration not stated)	-89.5% (active)
O=C(COc1ccc(Cl)cc1)NCCSc1ccccc1	8.59% (inactive)
COCCNC(=O)c1ccccc1NS(=O)(=O)c1ccc(C)c([N+](=O)[O-])c1	33% (inactive)
COc1ccc(/C=N/Nc2nc3ccccc3c(=O)[nH]2)cc1	25.5% (inactive)
Cc1ccc(NC(=O)COC(=O)CCc2nc3ccccc3n2-c2ccccc2)c(C)c1	55.5% (inactive)
CSc1ccccc1NC(=O)Cc1ccc(Br)cc1	27% (inactive)
O=C(CN1C(=O)c2cccc3cccc(c23)C1=O)N1CCCCC1	-26% (inactive)
COc1ccccc1N1CCN(CCCCOc2ccc(F)cc2)CC1	11% (inactive)
CC(C)c1ccc(N2CC(C(=O)Nc3nccs3)CC2=O)cc1 (configuration not stated)	21.8% (inactive)
N#Cc1ccc(N2Cc3ccccc3/C2=N/C(=O)Nc2ccc(Cl)cc2)cc1	16.1% (inactive)
Cc1cc(Cl)c(S(=O)(=O)Nc2ccc3c(c2)OCCO3)cc1OCC(N)=O	-121% (active)
CCCn1c(C)cc(C(=O)COC(=O)c2c(C)nn(-c3ccccc3)c2C)c1C	-22.8% (inactive)
O=C(c1ccc2c(c1)OCO2)N1CCN(C(=O)c2ccco2)CC1	54.5% (inactive)
COc1ccc(C(=O)Nc2c(Cl)cc(Cl)cc2C(=O)N2CCC(C)CC2)cc1	-10.7% (inactive)
COc1ccccc1Oc1ccc(N/C=C2/CCCC2=O)cc1	39.1% (inactive)
CCCOc1ccc(Cn2ccnc2)cc1[N+](=O)[O-]	-21.9% (inactive)
O=[N+]([O-])c1cc(S(=O)(=O)N2CCCC2)ccc1NN=C1CCCC1	27.5% (inactive)
Cc1cnc(NC(=O)CSc2nnc(-c3ccc(Cl)cc3Cl)n2N)s1	-100% (active)
CCOc1ccc2[nH]c(=O)c(CN(Cc3nnnn3CCc3ccccc3)CC3CCCO3)cc2c1 (configuration not stated)	-100% (active)

Compound	activity change (PNC), negative = inhibition
N#C/C(C(=O)N1CCOCC1)=C1/SC(Cc2ccc(F)cc2)C(=O)N1c1ccccc1 (configuration not stated)	2.9% (inactive)
O=C(Oc1ccc([N+](=O)[O-])cc1)c1ccc2ccccc2n1	-25.3% (inactive)
O=C(COc1ccccc1F)NNC(=O)c1ccc(N2CCCCC2)c([N+](=O)[O-])c1	-26.5% (inactive)
CCCCN(C)C(=O)C1CCN(Cc2ccccn2)CC1	-84.5% (active)
CC(=O)NC1=NN(C(C)=O)C(C)(c2ccc(C)cc2)S1 (configuration not stated)	54.1% (inactive)
COc1ccccc1NC(=O)C1=C(C)Nc2ncnn2C1c1ccc(C)o1 (configuration not stated)	-27.1% (inactive)
COC(=O)c1ccccc1NC(=O)CSc1ccccn1	6.08% (inactive)
COc1ccccc1NC(=O)C1=C(C)Nc2nc3ccccc3n2C1c1cccs1 (configuration not stated)	-82.7% (active)
CCOC(=O)C1CCN(C(=O)/C=C/c2cc(OC)c(OC)c(OC)c2)CC1	5.16% (inactive)
CN(C)CCNC(=O)Cc1ccc([N+](=O)[O-])cc1	15.1% (inactive)
N#CC1=C(N)Oc2c(sc3ccccc23)C1c1ccco1 (configuration not stated)	-91.1% (active)
O=C(N/N=C/c1ccccn1)C12CC3CC(CC(C3)C1)C2	-19.1% (inactive)
CCC(NC(=O)c1ccccc1NC(=O)c1ccccc1)C(=O)NNC(=O)CSc1nc2ccccc2o1 (configuration not stated)	-4.05% (inactive)
O=C(Nc1cccc(S(=O)(=O)N2CCCCC2)c1)c1ccc2c(c1)OCO2	-20.4% (inactive)
O=C(CN1CCN(C(=O)c2cccc(F)c2)CC1)Nc1ccccc1F	6.16% (inactive)
COc1ccc(C(C(=O)NC2CCCCC2)N(C(=O)Cc2c[nH]c3ccccc23)c2ccccc2)cc1OC (configuration not stated)	32.6% (inactive)
S=C(NCCc1ccccc1)NCc1ccccc1Cl	29.5% (inactive)
O=C(CSc1nc(-c2ccco2)cc(C(F)(F)F)n1)N1CCc2ccccc2C1	-123% (active)
CCS(=O)(=O)Nc1ccc(C2=NN(S(=O)(=O)c3ccc(F)cc3)C(c3ccco3)C2)cc1 (configuration not stated)	13.9% (inactive)
COc1cc(/C=C/C(=O)N2c3ccccc3Sc3ccc(C(F)(F)F)cc32)cc(OC)c1OC	-24.5% (inactive)
CCCC/S(C)=N/S(=O)(=O)c1ccc(C)cc1 (configuration not stated)	24.9% (inactive)

Compound	activity change (PNC), negative = inhibition
O=C(CCc1ccc(S(=O)(=O)N2CCOCC2)cc1)NN=C1CCCCCCC1	-25.6% (inactive)
COc1ccc(/C(C)=N/NC(=O)CCC(=O)Nc2ccc(Cl)cc2Cl)c(OC)c1	-10.3% (inactive)
COc1cc(NC(=O)c2ccccc2NS(=O)(=O)c2ccc(Cl)s2)cc(OC)c1	-4.27% (inactive)
O=C(Nc1ccccc1Cl)O/N=C(/c1ccccc1)c1ccccn1	-96.2% (active)
CCOC(=O)C(C)Sc1nnc(CSc2nc3nc(C)cc(C)n3n2)o1 (configuration not stated)	-12% (inactive)
CN(c1ccc(C(=O)N2CCc3ccccc3C2)cc1)S(C)(=O)=O	-100% (active)
CS(=O)(=O)c1sc2nc(-c3ccccc3)cc(-c3ccccc3)c2c1N	18.6% (inactive)
CCC(=O)NCCc1nc2ccccc2n1CC	14% (inactive)
Cc1ccc(N2CCN(c3ccc(C)cc3)C2c2ccccn2)cc1	-81.6% (active)
COc1ccc(-c2nc(SCC(=O)N3CCOCC3)n[nH]2)cc1	-17.8% (inactive)
CC(=O)Nc1ccc(SCC(=O)Nc2ccccc2Oc2ccccc2)cc1	-10.5% (inactive)
COc1ccc(-c2cc(C(=O)NCc3ccco3)no2)cc1OC	-7.14% (inactive)
CCOC(=O)C1CCN(C(=O)CSc2cc(=O)n(C)c3ccccc23)CC1	0.103% (inactive)
O=C(Oc1ccccc1C(=S)N1CCCCC1)c1cc([N+](=O)[O-])cc([N+](=O)[O-])c1	-100% (active)
Cc1ccc(NC(=O)CCC(=O)N/N=C/c2ccco2)c(C)c1	-23.4% (inactive)
CCc1nccn1S(=O)(=O)c1cccc([N+](=O)[O-])c1	10% (inactive)
Cc1cc(Nc2ccccc2)n(CCC#N)n1	-16.1% (inactive)
CCCCCCCCCOC1OC(CO)C(O)C(O)C1NC(C)=O (configuration not stated)	-8.39% (inactive)
COc1ccc(C(CC(=O)O)NC(=O)Cc2ccccc2)cc1 (configuration not stated)	-1.4% (inactive)
CCCSC(=S)NC1CCS(=O)(=O)C1 (configuration not stated)	-6.42% (inactive)
